Mac1 fbg enh: enhancers of human CD11b/CD18 binding to fibrinogen; AID 1499; P05107+P11215; K562 CD11b/CD18 adhesion to fibrinogen, ATPlite luminescence; 0.07% of 93,000 active; activation, % at 10 µM;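 active = 10 µM primary screen giving 50% or more activity, confirmed by 40% or more on retest at that dose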
CYP2C19 inhib: inhibitors of human CYP2C19. P33261. CYP2C19 Supersomes, luciferin-H EGE luminescence, 30 min. inhibition, % at 5 µM. 21% of 96,000 active. AID 778;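 active = CYP2C19 inhibition above a set limit at 5 µM in the primary screen, cut at about 50% in these data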;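 also: plate controls were negative control wells for no effect and 2.5 mM tranylcypromine positive control for full effect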
Mac1 fbg inh: blocks human CD11b/CD18 adhesion to fibrinogen; P05107+P11215; K562 CD11b/CD18 adhesion to fibrinogen, ATPlite luminescence; Mn2+ added to activate the integrin; inhibition, % at 10 µM; 0.54% of 93,000 active; AID 1497;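 active = primary inhibition of 50% or more at 10 µM, then 40% or more on retest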
CYP2C9 act: increases human cytochrome P450 2C9 activity; recombinant CYP2C9, luciferin-H conversion, luminescence; hits give high values; factor 1 = untreated enzyme, 0 = blocked; activation factor at 5 µM; 1.4% of 96,000 active;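 active = activation factor of 2 or more for CYP2C9 at a 5 µM dose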;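 also: 0 = sulfaphenazole-blocked wells and 1 = vehicle-only wells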
CYP2C9 inh: blocks human cytochrome P450 2C9. P11712. CYP2C9 Supersomes, luciferin-H conversion, luminescence. inhibition, % at 5 µM. 20% of 96,000 active. AID 777;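 active = blocking of liver enzyme CYP2C9 beyond about 50% at 5 µM, limit read from the data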
CYP2C19 activ: cytochrome P450 2C19 (human) activation; P33261; recombinant CYP2C19, luciferin-H EGE luminescence; hits give high values; 0 = fully inhibited enzyme, 1 = untreated enzyme; activation factor at 5 µM; 96,000 tested, under 10 active;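 active = activation factor of at least 2 at 5 µM in the primary screen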;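 also: 0 = wells with 2.5 mM tranylcypromine and 1 = vehicle-only wells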
* hit, by the source's call; x = no result given. Hits are enriched below; roughly 28% of the tested compounds scored in any of these assays.

SMILES	Mac1 fbg enh	CYP2C19 inhib	Mac1 fbg inh	CYP2C9 act	CYP2C9 inh	CYP2C19 activ
C=CCOc1c(CNc2nccs2)cccc1OCC	2	98*	4	0.3	72*	0
O=C(CCCNC(=O)/C(=C/c1ccc(F)cc1)NC(=O)c1ccccc1)OCc1ccccc1	-2	x	-2	x	x	x
CSc1nc(C)cc(C)c1C#N	x	6	x	1	1	0.9
COCCN(CCOC)Cc1c(C)[nH]c2c(C)c(C)ccc2c1=O	-1	9	4	0.9	14	0.9
Nc1cccc(S(=O)(=O)c2cccc(N)c2)c1	2	7	8	3*	-201	0.9

Source: PubChem BioAssay (Sanford-Burnham Center for Chemical Genomics)
